Assay results published in PubChem BioAssay (EPA / NIEHS).
The source holds several records for some structures; these can differ, active in one and inactive in another. The source made the active and inactive calls. The calls were made as follows: active = hit-call score of the fitted dose curve at least 0.9, where 1 is the maximum; inactive = score below 0.9.

What was measured:
[1] = BSK_hDFCGF_SRB: Viability Assessment in the BioMAP Diversity Plus: hDFCGF Assay (AID 2283061); conditions: primary human foreskin fibroblasts;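 also: cells exposed to compound for 24 h before the read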
Procedure, shortened: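 SRB-based viability read on primary human skin fibroblasts at 24 h: TCA fixation, 0.1% dye, 560 nm. Gain or loss of signal is fitted against the DMSO negative control.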

[2] = read-out: TIMP metallopeptidase inhibitor 1 (TIMP1), TIMP1 (gene 7076); assay: BSK_hDFCGF_TIMP1: BioMAP Diversity Plus: hDFCGF Assay for TIMP metallopeptidase inhibitor 1 (TIMP1) Biomarker Activity (AID 2283062); conditions: primary human foreskin fibroblasts; actives raise or lower the signal
Procedure, shortened: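 Bidirectional curve fitting against DMSO baseline yielded this endpoint, based on ELISA detection of TIMP-1 in primary human foreskin fibroblasts exposed to compound for 24 h.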

[3] = read-out: Monokine induced gamma interferon (MIG), CXCL9 (gene 4283); assay: BSK_hDFCGF_MIG: BioMAP Diversity Plus: hDFCGF Assay for Monokine induced gamma interferon (MIG) Biomarker Activity (AID 2283063); conditions: primary human foreskin fibroblasts; actives raise or lower the signal
Procedure, shortened: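 Endpoint derived by bidirectional fitting relative to DMSO; MIG quantified via ELISA in primary human foreskin fibroblasts harvested 24 h after dosing.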

[4] = read-out: Matrix Metallopeptidase 1 (MMP1), MMP1 (gene 4312); assay: BSK_hDFCGF_MMP1: BioMAP Diversity Plus: hDFCGF Assay for Matrix Metallopeptidase 1 (MMP1) Biomarker Activity (AID 2283064); conditions: primary human foreskin fibroblasts; actives raise or lower the signal
Procedure, shortened: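 Primary human foreskin fibroblasts in the hDFCGF system were dosed with test chemical, and MMP1 was measured by ELISA 24 h later. Values come from bidirectional curve fitting against the DMSO baseline.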

[5] = read-out: Vascular cell adhesion molecule 1 (VCAM1), VCAM1 (gene 7412); assay: BSK_hDFCGF_VCAM1: BioMAP Diversity Plus: hDFCGF Assay for Vascular cell adhesion molecule 1 (VCAM1) Biomarker Activity (AID 2283065); conditions: primary human foreskin fibroblasts; actives raise or lower the signal;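 as to AC50: VCAM-1 protein level quantified by ELISA after 24 h chemical exposure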
Procedure, shortened: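 Measured after 24 h chemical treatment of primary human skin fibroblasts, VCAM-1 was detected by ELISA and concentration-response analysed in both directions versus DMSO vehicle.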

[6] = read-out: Plasminogen activator inhibitor-1 (PAI1), SERPINE1 (gene 5054); assay: BSK_hDFCGF_PAI1: BioMAP Diversity Plus: hDFCGF Assay for Plasminogen activator inhibitor-1 (PAI1) Biomarker Activity (AID 2283066); conditions: primary human foreskin fibroblasts; actives raise or lower the signal
Procedure, shortened: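 Human foreskin fibroblasts in the hDFCGF system were dosed with compound for 24 h; PAI-1 was quantified by ELISA. Bidirectional curve fitting used DMSO as negative control and baseline.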

[7] = read-out: Interferon-gamma inducible Protein 10 (IP10), CXCL10 (gene 3627); assay: BSK_KF3CT_IP10: BioMAP Diversity Plus: KF3CT Assay for Interferon-gamma inducible Protein 10 (IP10) Biomarker Activity (AID 2283068); conditions: primary human keratinocytes with fibroblasts; actives raise or lower the signal
Procedure, shortened: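 In a primary skin co-culture of keratinocytes and fibroblasts, IP-10 is quantified by ELISA at 24 h after dosing. SRB staining of parallel wells monitors overt toxicity. Curves are fitted both directions against DMSO.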

[8] = BSK_KF3CT_SRB: Viability Assessment in the BioMAP Diversity Plus: KF3CT Assay (AID 2283069); conditions: primary human keratinocytes with fibroblasts;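 also: total protein by sulforhodamine B staining as a cytotoxicity measure; read 24 h after compound addition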
Procedure, shortened: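 Human primary keratinocyte plus foreskin fibroblast co-culture exposed to chemicals for 24 h. Total protein measured by 0.1% sulforhodamine B staining after 10% TCA fixation, read at 560 nm; bidirectional fitting versus DMSO baseline.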

[9] = read-out: Interleukin-1 alpha (IL1a), IL1A (gene 3552); assay: BSK_KF3CT_IL1a: BioMAP Diversity Plus: KF3CT Assay for Interleukin-1 alpha (IL1a) Biomarker Activity (AID 2283070); conditions: primary human keratinocytes with fibroblasts; actives raise or lower the signal
Procedure, shortened: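 Human keratinocyte plus foreskin fibroblast primary co-culture, sampled 24 h after chemical dosing. IL-1a measured by ELISA; responses fitted bidirectionally against DMSO baseline (negative control), so gain or loss of signal both count.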

[10] = read-out: Intercellular Adhesion Molecule 1 (ICAM1), ICAM1 (gene 3383); assay: BSK_KF3CT_ICAM1: BioMAP Diversity Plus: KF3CT Assay for Intercellular Adhesion Molecule 1 (ICAM1) Biomarker Activity (AID 2283067); conditions: primary human keratinocytes with fibroblasts; actives raise or lower the signal
Procedure, shortened: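 Bidirectional curve fitting against a DMSO baseline was applied to ICAM-1 ELISA signal from primary human skin co-cultures harvested 24 h after treatment, with SRB staining of parallel wells for overt cytotoxicity.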

Measured: AC50

COP(=O)(OC)O/C(C)=C/C(=O)N(C)C
not listed: [10]
inactive: all other assays above

CCOC(=O)C(C)OC(=O)c1cc(Oc2ccc(C(F)(F)F)cc2Cl)ccc1[N+](=O)[O-] (stereo not drawn)
inactive: all assays above

Cc1c(COC(=O)[C@@H]2[C@H](/C=C(\Cl)C(F)(F)F)C2(C)C)cccc1-c1ccccc1
active: [4] 3.23 µM
inactive: all other assays above

CS(=O)(=O)c1cc(C(F)(F)F)ccc1C(=O)c1cnoc1C1CC1
inactive: all assays above

CCCC(=NOCC)C1=C(O)CC(CC(C)SCC)CC1=O (stereo not drawn)
inactive: all assays above

O=C(O)c1c(Cl)ccc2cc(Cl)cnc12
not listed: [10]
inactive: all other assays above

N#Cc1c(Cl)cccc1Cl
inactive: all assays above

CCOc1nc(F)cc2nc(S(=O)(=O)Nc3c(Cl)cccc3Cl)nn12
active: [7] 34 µM
inactive: all other assays above

CCCCC(C#N)(Cn1cncn1)c1ccc(Cl)cc1 (stereo not drawn)
active: [6] 7.4 µM | [7] 0.148 µM
not listed: [10]
inactive: all other assays above

COc1cc(OC)nc(NC(=O)NS(=O)(=O)c2ncccc2OCC(F)(F)F)n1
not listed: [10]
inactive: all other assays above

O=P(O)(O)CCCl
inactive: all assays above

COC(=O)c1c(C(F)F)nc(C(F)(F)F)c(C2=NCCS2)c1CC(C)C
active: [7] 21.8 µM
not listed: [10]
inactive: all other assays above

CCCCOCN(C(=O)CCl)c1c(CC)cccc1CC
active: [1] 31.1 µM | [2] 13.7 µM | [3] 33.3 µM | [4] 34.8 µM | [6] 20 µM | [10] 35.2 µM | [7] 26.4 µM | [8] 35.6 µM | [9] 35.3 µM

CN=C=S
not listed: [10]
inactive: all other assays above

CNC(=O)N(C)c1nnc(C(C)(C)C)s1
inactive: all assays above

CCNC(=O)NC(=O)C(C#N)=NOC
not listed: [10]
inactive: all other assays above

Nc1c(Cl)c(Cl)nc(C(=O)O)c1Cl
inactive: all assays above

CC(C)(C)C(=O)C(Oc1ccc(Cl)cc1)n1cncn1 (stereo not drawn)
not listed: [5]
inactive: all other assays above

O=C(Nc1ccccc1-c1ccc(Cl)cc1)c1cccnc1Cl
active: [7] 0.128 µM
inactive: all other assays above

CCCN(CC)CC1COC2(CCC(C(C)(C)C)CC2)O1 (stereo not drawn)
active: [2] 3.97 µM | [3] 0.602 µM | [4] 1.43 µM | [7] 3.97 µM
not listed: [10]
inactive: all other assays above

Cc1nc(N(C)C)nc(OC(=O)N(C)C)c1C
active: [1] 29.8 µM
inactive: all other assays above

Nc1c(Cl)c(F)nc(OCC(=O)O)c1Cl
inactive: all assays above

CC1(C)C(C=C(Cl)Cl)C1C(=O)OC(C#N)c1cccc(Oc2ccccc2)c1 (stereo not drawn)
not listed: [10]
inactive: all other assays above

CCC(C)n1c(=O)[nH]c(C)c(Br)c1=O (stereo not drawn)
not listed: [10]
inactive: all other assays above

CCCCC(O)(Cn1cncn1)c1ccc(Cl)cc1Cl (stereo not drawn)
active: [4] 12.7 µM | [6] 21.2 µM
inactive: all other assays above

CCNP(=S)(OC)O/C(C)=C/C(=O)OC(C)C (stereo not drawn)
active: [7] 0.148 µM
not listed: [5]
inactive: all other assays above

COCC(C)N(C(=O)CCl)c1c(C)csc1C (stereo not drawn)
inactive: [1] | [2] | [3] | [4] | [6] | [10] | [7] | [8] | [9]
active: [6] 20 µM

COc1cc(Cl)c(OC)cc1Cl
not listed: [10]
inactive: all other assays above

CCN(CC)c1nc(C)cc(OP(=S)(OC)OC)n1
active: [4] 4.09 µM | [5] 27 µM | [6] 11.3 µM
not listed: [10]
inactive: all other assays above

COC(=O)NS(=O)(=O)c1ccc(N)cc1
not listed: [10]
inactive: all other assays above

N#Cc1c[nH]cc1-c1cccc2c1OC(F)(F)O2
active: [1] 5.56 µM | [4] 5.28 µM | [5] 5.39 µM
inactive: all other assays above

CO/N=C(/C1=NOCCO1)c1ccccc1Oc1ncnc(Oc2ccccc2Cl)c1F
active: [2] 8.26 µM | [7] 7.33 µM | [9] 20 µM
not listed: [10]
inactive: all other assays above

O=c1n(Cl)c(=O)n(Cl)c(=O)n1Cl
inactive: all assays above

CCN(CC)C(=O)C(C)Oc1cccc2ccccc12 (stereo not drawn)
not listed: [5]
inactive: all other assays above

CC(C)NC(=O)N1CC(=O)N(c2cc(Cl)cc(Cl)c2)C1=O
active: [4] 0.148 µM
not listed: [5]
inactive: all other assays above

OC(c1ccc(Cl)cc1)(c1ccc(Cl)cc1)C(Cl)(Cl)Cl
active: [1] 10.5 µM | [2] 11.4 µM | [3] 10.1 µM | [4] 11 µM | [5] 8.87 µM | [6] 11 µM | [7] 9.49 µM | [8] 6.45 µM | [9] 8.05 µM

O=C1C2CC=CCC2C(=O)N1SC(Cl)(Cl)Cl (stereo not drawn)
inactive: [2]
active: [1] 6.26 µM | [3] 7.37 µM | [4] 10.7 µM | [6] 7.58 µM | [7] 10.3 µM | [8] 5.79 µM

CCOc1cc(C(C)(C)C)ccc1C1COC(c2c(F)cccc2F)=N1 (stereo not drawn)
active: [1] 19.7 µM | [2] 13.8 µM | [3] 29.4 µM | [4] 14.3 µM | [6] 12.3 µM | [10] 31.3 µM | [7] 17.3 µM | [8] 8.44 µM | [9] 11.2 µM

CCSC(=O)N1CCCCCC1
not listed: [5]
inactive: all other assays above

CC1(C)C(C(=O)OC(C#N)c2cccc(Oc3ccccc3)c2)C1(C)C (stereo not drawn)
active: [4] 3.02 µM
not listed: [5]
inactive: all other assays above

COc1ccc(-c2ccccc2)cc1NNC(=O)OC(C)C
not listed: [5] | [10]
inactive: all other assays above

Clc1cccc(C(Cl)(Cl)Cl)n1
not listed: [5] | [10]
inactive: all other assays above

CN/C(=N\[N+](=O)[O-])NCc1cnc(Cl)s1
not listed: [5] | [10]
inactive: all other assays above
